Reference: PubChem BioAssay (NCI)
About 79,000 compounds went through this panel and 15% of them were active in at least one assay; those are over-represented in the sample as a whole. Active and inactive are the calls of the source. Rule as the data show it: active = growth inhibition above about 70%; inactive = the rest.

Experiments:
[1] = NCI Yeast Anticancer Drug Screen. Data for the rad52 strain (AID 147);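 also: 0% = growth of vehicle-treated control cultures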; conditions: S. cerevisiae rad52 mutant growth inhibition, stronger effect = higher value
In short: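 Measured: yeast growth inhibition. System: strain with a defined DNA damage repair alteration. Reference: vehicle-treated control cultures.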

[2] = NCI Yeast Anticancer Drug Screen. Data for the wt1 strain (AID 149);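 also: 0% = growth of vehicle-treated wt1 cultures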; conditions: S. cerevisiae wt1 strain (SPY 50644) growth inhibition, stronger effect = higher value
In short: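 Using yeast strain wt1, compound-induced growth inhibition was determined against vehicle-treated cultures.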

[3] = NCI Yeast Anticancer Drug Screen. Data for the rad50EPP+ strain (AID 151);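 also: 0% = growth of vehicle-treated control cultures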; conditions: S. cerevisiae rad50 mutant strain, stronger effect = higher value
In short: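 One strain with a rad50 alteration (rad50EPP+) was compound-treated, its growth then compared to that of vehicle controls.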

[4] = NCI Yeast Anticancer Drug Screen. Data for the mgt1 strain (AID 153); conditions: S. cerevisiae mgt1 mutant growth inhibition, stronger effect = higher value
In short: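 After exposure of the mgt1 yeast mutant to compound, growth was measured and reported as inhibition compared with vehicle controls.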

[5] = NCI Yeast Anticancer Drug Screen. Data for the rad50 strain (AID 155);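 also: 0% = growth of vehicle-only cultures of the same strain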; conditions: S. cerevisiae rad50 strain growth inhibition, stronger effect = higher value
In short: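 Relative growth inhibition (compound vs vehicle) was measured in yeast with a defined repair-gene alteration.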

[6] = NCI Yeast Anticancer Drug Screen. Data for the mec2-1 strain (AID 157); conditions: S. cerevisiae mec2-1 strain, stronger effect = higher value
In short: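 Test agents were screened against the mec2-1 yeast strain, with defined DNA repair or cell cycle alteration. Growth was scored as inhibition against vehicle-only controls.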

[7] = NCI Yeast Anticancer Drug Screen. Data for the rad14 strain (AID 159);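 also: 0% = growth of vehicle-treated control cultures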; conditions: S. cerevisiae rad14 strain growth inhibition, stronger effect = higher value
In short: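 Screen for anticancer potential: a yeast strain altered in DNA damage repair is grown with compound, and reduced growth is quantified against vehicle controls.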

[8] = NCI Yeast Anticancer Drug Screen. Data for the sgs1 mgt1 strain (AID 161);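 also: 0% = growth of cultures given vehicle only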; conditions: S. cerevisiae sgs1 mgt1 strain, stronger effect = higher value
In short: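 Mutant yeast exposed to compound; growth scored against vehicle-only wells.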

[9] = NCI Yeast Anticancer Drug Screen. Data for the cln2 rad14 strain (AID 165);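 also: 0% = growth equal to vehicle treated cultures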; conditions: S. cerevisiae cln2 rad14 strain, stronger effect = higher value
In short: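 Growth of compound-exposed yeast (cln2 rad14 genotype) measured and expressed as inhibition relative to vehicle.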

[10] = NCI Yeast Anticancer Drug Screen. Data for the bub3 strain (AID 167); conditions: S. cerevisiae bub3 mutant strain, stronger effect = higher value
In short: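 Screening used yeast with an engineered genetic alteration affecting cell cycle control. Compound-exposed cultures were compared with vehicle cultures, and reduced growth was taken as inhibition.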

[11] = NCI Yeast Anticancer Drug Screen. Data for the wt2 strain (AID 169);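 also: 0% = growth of vehicle-treated yeast cultures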; conditions: S. cerevisiae wt2 strain growth inhibition, stronger effect = higher value
In short: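 Genetically defined yeast strains from a DNA-repair/cell-cycle panel were used. Compound-exposed yeast growth was measured, and the inhibition was calculated relative to vehicle treatment.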

[12] = NCI Yeast Anticancer Drug Screen. Data for the mlh1 strain (AID 171);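 also: 0% = growth of vehicle-treated control cultures of the same strain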; conditions: S. cerevisiae mlh1 strain growth inhibition, stronger effect = higher value
In short: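 Here the genetically defined yeast mutant is grown with each compound, and the extent to which its growth falls below that of vehicle-exposed cells is reported.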

[13] = NCI Yeast Anticancer Drug Screen. Data for the sgs1 strain (AID 173);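 also: 0% = growth of vehicle-only control cultures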; conditions: S. cerevisiae sgs1 mutant, stronger effect = higher value
In short: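 Relative growth inhibition, referenced to vehicle, was determined in a yeast strain with a defined alteration affecting DNA damage repair or cell cycle control after compound exposure.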

[14] = NCI Yeast Anticancer Drug Screen. Data for the mlh1 rad18 strain (AID 175); conditions: S. cerevisiae mlh1 rad18 strain growth inhibition, stronger effect = higher value
In short: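 In this whole-cell yeast screen, a strain with altered DNA damage repair is challenged with compound, and its growth is measured against matched vehicle-treated controls.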

[15] = NCI Yeast Anticancer Drug Screen. Data for the rad18 strain (AID 177); conditions: S. cerevisiae rad18 mutant growth inhibition, stronger effect = higher value
In short: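 Screen uses a yeast strain with a defined lesion in DNA damage repair; compound effect is read as loss of growth compared to untreated vehicle cultures.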

[16] = at 5.0 µM (retest, dose inferred, filed as 0.5)
[17] = at 50.0 µM (retest, dose inferred, filed as 5.0)

Measured: growth inhibition

COc1ccc(C(OCC2OC(n3cnc4c(=O)n(Cc5ccccc5[N+](=O)[O-])nnc43)C(O)C2O)(c2ccccc2)c2ccc(OC)cc2)cc1 (stereo not drawn)
inactive: [1]; at 1.2 µM 12% | [1]; at 3.7 µM 16% | [1]; at 11.0 µM 18% | [1]; at 33.0 µM 19% | [1]; at 100.0 µM 15% | [2]; at 1.2 µM -18% | [2]; at 3.7 µM -11% | [2]; at 11.0 µM -2% | [2]; at 33.0 µM -4% | [2]; at 100.0 µM -2% | [3]; at 1.2 µM 8% | [3]; at 3.7 µM 8% | [3]; at 11.0 µM -5% | [3]; at 33.0 µM -7% | [3]; at 100.0 µM -15% | [4]; at 1.2 µM 9% | [4]; at 3.7 µM 5% | [4]; at 11.0 µM 20% | [4]; at 33.0 µM 25% | [4]; at 100.0 µM 20% | [5]; at 1.2 µM 22% | [5]; at 3.7 µM 24% | [5]; [16] 17% | [5]; at 11.0 µM 26% | [5]; at 33.0 µM 18% | [5]; [17] 35% | [5]; at 100.0 µM 17% | [6]; at 1.2 µM 14% | [6]; at 3.7 µM 13% | [6]; [16] 14% | [6]; at 11.0 µM 15% | [6]; at 33.0 µM 22% | [6]; [17] 33% | [6]; at 100.0 µM 9% | [7]; at 1.2 µM -23% | [7]; at 3.7 µM -22% | [7]; at 11.0 µM -25% | [7]; at 33.0 µM -28% | [7]; at 100.0 µM -31% | [8]; [16] 0% | [9]; [16] 2% | [10]; at 1.2 µM 32% | [10]; at 3.7 µM 26% | [10]; [16] 7% | [10]; at 11.0 µM 23% | [10]; at 33.0 µM 26% | [10]; at 100.0 µM 14% | [11]; at 1.2 µM 1% | [11]; at 3.7 µM -4% | [11]; at 11.0 µM 6% | [11]; at 33.0 µM 13% | [11]; at 100.0 µM 6% | [12]; at 1.2 µM -8% | [12]; at 3.7 µM -2% | [12]; at 11.0 µM -2% | [12]; at 33.0 µM 3% | [12]; at 100.0 µM -4% | [13]; at 1.2 µM -10% | [13]; at 3.7 µM -20% | [13]; at 11.0 µM -10% | [13]; at 33.0 µM -5% | [13]; at 100.0 µM 8% | [14]; [16] 21% | [14]; [17] 23% | [15]; at 1.2 µM 28% | [15]; at 3.7 µM 27% | [15]; at 11.0 µM 33% | [15]; at 33.0 µM 37% | [15]; at 100.0 µM 32%
active: [5]; at 50.0 µM 89.2% | [6]; at 50.0 µM 91.4% | [8]; [17] 97% | [8]; at 50.0 µM 91.6% | [9]; [17] 88% | [9]; at 50.0 µM 88.7% | [10]; [17] 96% | [10]; at 50.0 µM 89.4% | [14]; at 50.0 µM 89.5%
